# Data from PubChem BioAssay (NCI).
# This is part of a sample that, as a whole, favours compounds with a hit. Of some 83,000 tested, about 20% had one in any assay.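 Compound tested at a single concentration for 48 hours in 96-well plates; a percent growth value below 10 was scored as active.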 Values without a mark were called inactive. The source made the active and inactive calls.
# Test system: K-562 leukemia
# Assay: NCI-60 one-dose screen, 48 h (100 = growth as untreated, 0 = no growth, -100 = all killed)
# Conditions: 10 µM unless noted
row,Structure (SMILES),growth
1,CC(=O)Nc1ccc2c(c1)c(NC(C)=O)nn2C(=O)Nc1ccc(Cc2ccccc2)cc1,18.2%
2,Cc1ccc2c(c1)O/C(=C\c1cccc(OCC(=O)c3ccccc3)c1)C2=O,93.4%
3,Nc1nc(SCc2ccccc2)c2ncn(C3CCCC3)c2n1,104%
4,Cn1c2ccccc2c2c3c(c4c5ccccc5n(CCCCCC#N)c4c21)C(=O)N(O)C3=O,16.2%
5,CCN(CC)Cc1cc(Nc2c3ccc(Cl)cc3nc3c(C)cccc23)ccc1O,-31% (active)
6,CS(=O)(=O)c1ccc(-c2cnc3ccc(-c4cccc(S(C)(=O)=O)c4)nn23)cc1,46.9%
7,COc1ccc(CCN2CCCn3c2nc2ccccc2c3=O)cc1,13.1%
8,CC#CC#Cc1cccc(=O)o1,73.8%
9,c1ccc2c(Nc3cccc4ccccc34)cccc2c1,11.2%
10,c1ccc(CSc2ncnc3nc[nH]c23)nc1,96.7%
11,O=C(O)c1cccnc1Br,109%
12,COc1ccc(-c2cc(-c3cccnc3)nc3sc4c(=O)n(-c5ccc(C)cc5)cnc4c23)cc1OC,111%
13,CNC(=O)c1cc(Oc2ccc3nc(NC(=O)Nc4ccc(CN5CCOCC5)c(C(F)(F)F)c4)sc3c2)ccn1,5.93% (active)
14,CCN(CC)CCCC(C)NCCCNc1cccc2cccnc12 (stereo unspecified),97.5%
15,CCCCN(CCCC)Cc1c(C)[nH]c2cc(OC)ccc2c1=O,98%
16,O=C1C[C@H](Sc2nc(-c3ccc(F)cc3)cc(C(F)(F)F)n2)[C@H]2CO[C@@H]1O2,53.3%
